Data: PubChem BioAssay (EPA / NIEHS)
Values joined by “and” are separate entries in the source; they are usually repeats but may differ in a detail not shown here. Equal entries are not always repeated. Active and inactive are the calls of the source. How the source made its calls: active means hit-call score of the fitted dose curve at least 0.9, where 1 is the maximum; inactive means score below 0.9.

Assay: ATG_PPRE_CIS: Attagene CIS-FACTORIAL HepG2 Assay for human Peroxisome Proliferator-activated Response Element (PPRE) (AID 2282958)
Conditions: HepG2 PPRE cis-element reporter, Attagene transcription factor profiling; actives raise or lower the signal
Protocol: ATG_CIS is a cell-based, multiplexed-readout assay that uses HepG2, a human liver cell line, with measurements taken at 24 hours after chemical dosing in a 24-well plate.ATG_PPRE_CIS is one of 52 assay component(s) measured or calculated from the ATG_CIS assay. It is designed to make measurements of mRNA induction, a form of inducible reporter, as detected with fluorescence intensity signals by Reverse transcription polymerase chain reaction (RT-PCR) and Capillary electrophoresis technology.Data from the assay component ATG_PPRE_CIS was analyzed into 1 assay endpoint. This assay endpoint, ATG_PPRE_CIS, was analyzed with bidirectional fitting relative to DMSO as the negative control and baseline of activity. Using a type of inducible reporter, measures of mRNA for gain or loss-of-signal activity can be used to understand the reporter gene at the transcription factor-level as they relate to the gene PPARA and PPARD and PPARG. Furthermore, this assay endpoint can be referred to as a primary readout, because this assay has produced multiple assay endpoints where this one serves a reporter gene function. To generalize the intended target to other relatable targets, this assay endpoint is annotated to the nuclear receptor intended target family, where the subfamily is non-steroidal.
Human liver HepG2 cells are transiently transfected with multiple reporter transcription units (MRTUs) in 6-well plates using FuGene 6 reagent (Roche; 3 ml FuGene/1 mg DNA). The MRTU constructs are regulated by a cis-regulating element (promoter). […] A major difference between the CIS and TRANS system is that in CIS activities of endogenous TFs are measured, whereas the TRANS assay evaluates changes in activities of exogenous, chimeric NR-Gal4 proteins. […] At the end of 24 hour incubation, total RNA was isolated using TriZol reagent (Invitrogen). The isolated RNA is then reverse-transcribed using oligo(dT) primer and Mo-MLV reverse transcriptase (Invitrogen) with DNAse I (Ambion) treatment for 30 min. The one-tenth of the produced cDNA was amplified by PCR using Taq DNA polymerase (Invitrogen) and two reporter sequence-specific primers. The PCR products were fluorescently labeled by primer extension with 6-arboxyfluorescein (6-FAM) 5'-labeled reporter sequence-specific primer (2 min at 95 C, 20 s at 68 C and 10 min at 72 C) and these products were digested with 5U of HpaI (New England Biolabs) for 2h at 37 C. The fragments were purified using Qiaquick PCR columns (Qiagen), analyzed on an ABI 3130xL genetic analyzer (Applied Biosystems) with peak positions identified by using a set of X-rhodamine (ROX)-labeled MapMarker1000 molecular weight standards (BioVentures). The raw capillary electrophoresis data was processed using Attagraph software (Attagene).

SMILES | outcome | AC50
COCCOCCO | inactive | 
Nc1ccc(Sc2ccc(N)cc2)cc1 |  | 51.2 µM (active)
CC(C)CBr | inactive | 
CCOP(=S)(OCC)SCS(=O)(=O)CC | inactive | 
CC(O)C(F)(F)C(F)(F)F (stereo not given) | inactive | 
CCOP(=O)(O)C(N)=O | inactive | 
CCOC(=O)c1ccccc1C(=O)OCC | inactive | 
O=S(=O)(F)C(F)(F)C(F)(F)C(F)(F)C(F)(F)C(F)(F)C(F)(F)C(F)(F)C(F)(F)F | inactive | 
CCCCCCCc1ccc(O)cc1 | inactive | 
Cc1ccc(C(=O)Cl)cc1 | inactive | 
COP(=O)(O)OC | inactive | 
O=C(O)C(Cl)Cl | inactive | 
Clc1ccc(Oc2ccccc2)cc1 | inactive | 
COP(=O)(CCC(=O)NCO)OC | inactive | 
CC(O)C#N (stereo not given) | inactive | 
COC(=O)C(F)(F)C(F)(F)OC(F)(C(F)(F)F)C(F)(F)OC(F)=C(F)F (stereo not given) |  | 160 nM (active) and 436 nM (active) and 230 nM (active)
CC1(C)CN=C(NN=C(/C=C/c2ccc(C(F)(F)F)cc2)/C=C/c2ccc(C(F)(F)F)cc2)NC1 |  | 3.92 µM (active)
CN(C)C(=O)Cl | inactive | 
CC(=O)CCc1ccc2c(c1)OCO2 | inactive | 
CCOS(=O)(=O)OCC | inactive | 

SMILES | outcome | AC50
CCOP(=S)(Oc1ccc([N+](=O)[O-])cc1)c1ccccc1 (stereo not given) | inactive | 
Cc1ccc(N)cc1N | inactive | 
CCNc1nc(Cl)nc(NC(C)(C)C)n1 | inactive | 
O=S1(=O)OCC2C(CO1)C1(Cl)C(Cl)=C(Cl)C2(Cl)C1(Cl)Cl (stereo not given) | inactive | 
CCOP(=S)(NC(C)C)Oc1ccccc1C(=O)OC(C)C (stereo not given) | inactive | 
O=C(O)C=CC(F)(C(F)(F)F)C(F)(F)F | inactive | 
FC(F)(F)c1ccc(Cl)cc1 | inactive | 
O=c1ssc(Cl)c1Cl | inactive | 
O=C(O)C(F)(F)C(F)(F)C(=O)O | inactive | 
ClC(Cl)c1ccccc1 | inactive | 
CCC1(c2ccccc2)C(=O)N=C(O)NC1=O (stereo not given) | inactive | 
CCCCC(CC)COC(=O)c1c(Br)c(Br)c(Br)c(Br)c1C(=O)OCC(CC)CCCC (stereo not given) | inactive | 
CCOC(=O)c1ccccc1N | inactive | 
NC(=O)C(F)(F)C(F)(F)F | inactive | 
O=P(Oc1ccccc1)(Oc1ccccc1)Oc1ccccc1 | inactive | 
CCCCOCCOP(=O)(OCCOCCCC)OCCOCCCC | inactive | 
Cc1cc(C)c(C(=O)P(=O)(c2ccccc2)c2ccccc2)c(C)c1 | inactive | 
CCOP(=S)(OCC)SCn1nnc2ccccc2c1=O | inactive | 
N#Cc1cc([N+](=O)[O-])ccc1N | inactive | 
O=c1[nH]c2ccccc2c(=O)o1 | inactive | 
